PubChem BioAssay (Tox21)
Where “and” joins values, the source holds several entries; their conditions need not be identical. Identical values can stand only once. Records with an inconclusive call do not appear. Some compounds were tested as several samples or in several runs, with calls that do not always agree. Calls of active or inactive are those of the source. Unless noted, the call rests on the fitted dose curve; in most records, active means well fitted curve in the direction sought with a large enough effect in the repeat runs; inconclusive means weak or mixed curves; inactive means no such curve, though single readings can be large; an effect the other way counts as inactive or inconclusive.

What was measured:
[1] = qHTS assay to identify aromatase inhibitors - cell viability counter screen (AID 743084);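 further: cells stimulated with testosterone during compound exposure; nearly all actives have a fitted effect of over 55% in size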; further: potency means the concentration at half of the fitted maximal effect
[2] = target: Aryl hydrocarbon receptor (Homo sapiens) (UniProt P35869); test: qHTS assay to identify small molecule that activate the aryl hydrocarbon receptor (AhR) signaling pathway (AID 743085); further: nearly all actives have a fitted effect of over 15% in size; further: potency means the concentration at half of the fitted maximal effect;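 on activation: HG2L7.5c1 human HepG2 liver cells with stably integrated DRE-driven firefly reporter; series mostly up to about 70 µM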
Method in brief: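 Luminescence (ONE-Glo) from a dioxin-responsive-element luciferase reporter in HG2L7.5c1 HepG2 cells after 24 hr compound exposure at 37C; viability measured by CellTiter-Fluor fluorescence beforehand.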

[3] = qHTS assay to identify small molecule that activate the aryl hydrocarbon receptor (AhR) signaling pathway - cell viability counter screen (AID 743086); further: nearly all actives have a fitted effect of over 45% in size; further: potency means the concentration at half of the fitted maximal effect
Method in brief: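 HepG2-AhR-luc (HG2L7.5c1) cells, 4000/well, were preincubated 5 h at 37C, exposed to compound in qHTS format for 24 hr at 37C, then given CellTiter-Fluor for 30 min; viability was read as fluorescence in the reporter wells.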

[4] = target: Peroxisome proliferator-activated receptor gamma (Homo sapiens) (UniProt P37231); test: qHTS assay to identify small molecule agonists of the peroxisome proliferator-activated receptor gamma (PPARg) signaling pathway (AID 743094; active means well fitted activation curve with a large enough effect in the signal ratio in the repeat runs, not every such curve was filed as active; the % refers to the signal ratio; further: potency means the concentration at half of the fitted maximal effect)
Method in brief: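 Quantitative HTS agonist mode: stable HEK293H line with UAS-beta-lactamase reporter under PPARg control, 17 h compound exposure at 37C, fluorescence after 1 h FRET substrate loading at room temperature.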

[5] = target: Peroxisome proliferator-activated receptor gamma (Homo sapiens) (UniProt P37231); test: qHTS assay to identify small molecule antagonists of the peroxisome proliferator-activated receptor gamma (PPARg) signaling pathway (AID 743191; calls by dose curve; further: nearly all actives have a fitted effect of over 30% in size; further: potency means the concentration at half of the fitted maximal effect)
Method in brief: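 GeneBLAzer PPARg UAS-bla HEK293H cells carrying a UAS-driven beta-lactamase reporter were plated at 3000 cells/well, preincubated 5 h at 37C, then given compound for 17 h at 37C; LiveBLAzer B/G FRET substrate was read after 1 h at room temperature.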

[6] = qHTS assay to identify small molecule antagonists of the peroxisome proliferator-activated receptor gamma (PPARg) signaling pathway - cell viability counter screen (AID 743194); further: nearly all actives have a fitted effect of over 55% in size; further: potency means the concentration at half of the fitted maximal effect
Method in brief: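 PPARg-UAS-bla HEK293H cells were plated, rested 5 h at 37 C, then treated with compounds plus rosiglitazone (50 nM final) for 17 h at 37 C; viability was then read by CellTiter-Glo luminescence after 30 min at room temperature.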

[7] = qHTS assay for small molecule agonists of the antioxidant response element (ARE) signaling pathway (AID 743202; active means well fitted activation curve with a large enough effect in the signal ratio in the repeat runs, not every such curve was filed as active; the % refers to the signal ratio; further: potency means the concentration at half of the fitted maximal effect)
Method in brief: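 Read-out: LiveBLAzer B/G FRET substrate fluorescence after 2 h at room temperature, following 16 h compound treatment at 37 C of HepG2 cells carrying an ARE-driven beta-lactamase reporter.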

[8] = qHTS assay for small molecule agonists of the antioxidant response element (ARE) signaling pathway - cell viability counter screen (AID 743203; calls by dose curve; further: nearly all actives have a fitted effect of over 55% in size; further: potency means the concentration at half of the fitted maximal effect)
Method in brief: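 Seeded at 2,000 cells/well, ARE-bla HepG2 cells were incubated 5 hrs before compound addition. After 16 hrs of treatment at 37C with 5% CO2, CellTiter-Glo reagent was added and luminescence read 30 min later.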

[9] = qHTS assay for small molecule activators of the heat shock response signaling pathway - cell viability counter screen (AID 743209); further: nearly all actives have a fitted effect of over 50% in size; further: potency means the concentration at half of the fitted maximal effect
Method in brief: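 First, HSE-bla HeLa cells were seeded at 1500 cells/well and kept overnight at 37 C. Next, compounds were pinned in and incubated 5 h. After the FRET substrate step, CellTiter-Glo was added and luminescence read 30 min later.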

[10] = qHTS assay for small molecule activators of the heat shock response signaling pathway (AID 743210; active means well fitted activation curve with a large enough effect in the signal ratio in the repeat runs, with a control signal flat, not every such curve was filed as active; the % refers to the signal ratio; further: series mostly up to about 63 µM)
Method in brief: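 HSE-bla HeLa cells (beta-lactamase reporter under heat shock response elements) were exposed to compounds for 5 h at 37 C, then loaded with LiveBLAzer B/G FRET substrate for 2.5 h at room temperature before fluorescence reading.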

Measured: Potency

Chain of Peroxisome proliferator-activated receptor gamma (Homo sapiens) (P37231 whole entry, looked up): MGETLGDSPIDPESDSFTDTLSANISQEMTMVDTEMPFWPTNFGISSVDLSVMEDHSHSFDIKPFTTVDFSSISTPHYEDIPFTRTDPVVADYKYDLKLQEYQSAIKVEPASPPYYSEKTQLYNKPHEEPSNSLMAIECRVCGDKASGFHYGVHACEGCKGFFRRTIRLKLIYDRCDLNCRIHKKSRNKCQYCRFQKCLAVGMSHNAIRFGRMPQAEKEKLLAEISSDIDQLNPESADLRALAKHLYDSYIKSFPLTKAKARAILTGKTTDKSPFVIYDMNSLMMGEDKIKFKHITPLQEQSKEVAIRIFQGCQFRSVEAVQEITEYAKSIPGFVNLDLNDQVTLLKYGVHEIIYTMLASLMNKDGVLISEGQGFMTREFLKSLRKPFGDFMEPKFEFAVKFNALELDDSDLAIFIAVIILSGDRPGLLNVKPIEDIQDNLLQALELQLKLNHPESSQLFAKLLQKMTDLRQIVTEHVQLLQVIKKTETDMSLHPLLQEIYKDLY
Chain of Aryl hydrocarbon receptor (Homo sapiens) (P35869 whole entry, looked up): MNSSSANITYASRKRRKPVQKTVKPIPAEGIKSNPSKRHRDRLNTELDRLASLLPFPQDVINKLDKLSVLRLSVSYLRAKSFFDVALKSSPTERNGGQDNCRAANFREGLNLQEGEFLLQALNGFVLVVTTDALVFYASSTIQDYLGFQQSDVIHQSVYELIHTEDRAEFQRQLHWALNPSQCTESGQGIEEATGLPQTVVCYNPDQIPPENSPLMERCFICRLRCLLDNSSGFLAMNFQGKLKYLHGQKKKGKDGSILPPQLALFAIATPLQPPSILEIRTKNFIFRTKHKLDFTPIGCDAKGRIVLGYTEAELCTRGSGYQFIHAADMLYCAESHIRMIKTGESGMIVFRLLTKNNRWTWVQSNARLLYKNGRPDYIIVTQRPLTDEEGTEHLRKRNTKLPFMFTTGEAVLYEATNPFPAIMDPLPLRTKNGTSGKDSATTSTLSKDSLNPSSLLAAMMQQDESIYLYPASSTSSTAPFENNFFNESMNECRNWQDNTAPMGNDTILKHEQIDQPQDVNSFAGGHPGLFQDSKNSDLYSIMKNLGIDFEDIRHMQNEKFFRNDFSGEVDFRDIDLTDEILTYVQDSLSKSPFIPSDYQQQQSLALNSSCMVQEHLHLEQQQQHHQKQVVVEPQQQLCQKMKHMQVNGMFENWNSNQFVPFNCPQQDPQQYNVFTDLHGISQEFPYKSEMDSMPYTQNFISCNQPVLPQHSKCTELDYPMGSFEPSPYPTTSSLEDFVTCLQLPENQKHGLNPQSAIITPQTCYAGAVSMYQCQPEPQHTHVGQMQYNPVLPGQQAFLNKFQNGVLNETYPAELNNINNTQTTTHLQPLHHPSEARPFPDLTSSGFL

CCCCC(CC)COCC1CO1 (stereo not drawn)
inactive: all assays above

COC(=O)c1ccccc1
inactive: all assays above

Cc1cccc([N+](=O)[O-])c1C
inactive: all assays above

C=C(C)C(=O)OCCOC(=O)C(=C)C
inactive: all assays above

CCC(C)CO (stereo not drawn)
inactive: all assays above

Cc1ccc2c(n1)Oc1ccc(C(C)C(=O)OCC(=O)N(C)C)cc1C2 (stereo not drawn)
active: [2] 11.9 µM
inactive: all other assays above

CCCCC(CC)COC(=O)c1ccc(N(C)C)cc1 (stereo not drawn)
inactive and 27.3 µM (active): [2]
inactive: all other assays above

Brc1cc(Oc2cc(Br)c(Br)c(Br)c2Br)c(Br)c(Br)c1Br
not listed: [7]
inactive: all other assays above

CC(=O)C1(C)CC2=C(CCCC2(C)C)CC1C (stereo not drawn)
inactive: all assays above

CN1C(C(=O)Nc2ccccn2)=C(O)c2ccccc2S1(=O)=O
inactive and 24.6 µM (active): [2]
inactive: all other assays above

COc1ccc(C(=O)CC(=O)c2ccc(C(C)(C)C)cc2)cc1
not listed: [10]
inactive: all other assays above

NC=O
inactive: all assays above

O=C(c1ccccc1)c1ccc(O)cc1O
active: [7] 30.6 µM
inactive: all other assays above

CCC(C)(O)CCCC(C)C (stereo not drawn)
inactive: all assays above

Cc1ccc(C)c(O)c1C
inactive: all assays above

CC(C)OC=O
inactive: all assays above

Cc1ncc[nH]1
inactive and 48.5 µM (active): [2]
inactive: all other assays above

O=C(O)c1ccccc1Nc1cccc(C(F)(F)F)c1
active: [7] 54.5 µM
not listed: [5]
inactive: all other assays above

CNCCCC12CCC(c3ccccc31)c1ccccc12
active: [5] 13.3 µM | [8] 19.3 µM
inactive and 54.5 µM (active): [1]
inactive and 61.1 µM (active): [3]
inactive: [2] | [4] | [9] | [10]

Nc1ccc(Cl)cc1Cl
not listed: [6]
inactive: all other assays above

c1ccc2sc(SSN3CCOCC3)nc2c1
inactive: [3] | [6] | [9]
active: [1] 6.84 µM | [2] 30.6 µM | [4] 5.48 µM

CC(=O)Oc1ccccc1C(=O)Nc1ncc([N+](=O)[O-])s1
inactive: [4] | [7] | [10]
active: [1] 22.1 µM | [6] 1.58 µM and 5.31 µM | [9] 1.19 µM
inactive and 17.6 µM (active): [3]
10.6 µM (active) and inactive: [2]
